Six1-Eya2 blk – qHTS Assay for Inhibitors of the Six1/Eya2 Interaction; Homeobox protein SIX1 (Homo sapiens) + Protein phosphatase EYA2 (Homo sapiens), …; 0.56% of 360,000 active; activity change, % (concentration not given with the values); AID 651725, 2012; AlphaScreen GST-Six1/His-Eya2 binding, biochemical; hits give low values; in the data active = activity change below about -65%; inconclusive = mostly about -30% to -63%
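Compounds are tested against tagged Six1 and Eya2 proteins bridged by glutathione donor and nickel acceptor beads; after a one-hour incubation at 37 °C without light, AlphaScreen emission is recorded.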
TDP1 inh – qHTS Assay for Inhibitors of Tyrosyl-DNA Phosphodiesterase (TDP1). Tyrosyl-DNA phosphodiesterase 1 (Homo sapiens), Q9NUW8. recombinant TDP1, AlphaScreen DNA substrate cleavage. Potency, µM (top dose mostly 130 µM), inactives show at the highest dose activity change, negative = inhibition, usual class: inhibitors. 0.28% of 350,000 active. AID 485290, 2010; also: potency is read from the fitted curve at half-maximal effect; nearly all actives have a fitted effect of over 40% in size
Target sequence (Q9NUW8 whole entry, looked up): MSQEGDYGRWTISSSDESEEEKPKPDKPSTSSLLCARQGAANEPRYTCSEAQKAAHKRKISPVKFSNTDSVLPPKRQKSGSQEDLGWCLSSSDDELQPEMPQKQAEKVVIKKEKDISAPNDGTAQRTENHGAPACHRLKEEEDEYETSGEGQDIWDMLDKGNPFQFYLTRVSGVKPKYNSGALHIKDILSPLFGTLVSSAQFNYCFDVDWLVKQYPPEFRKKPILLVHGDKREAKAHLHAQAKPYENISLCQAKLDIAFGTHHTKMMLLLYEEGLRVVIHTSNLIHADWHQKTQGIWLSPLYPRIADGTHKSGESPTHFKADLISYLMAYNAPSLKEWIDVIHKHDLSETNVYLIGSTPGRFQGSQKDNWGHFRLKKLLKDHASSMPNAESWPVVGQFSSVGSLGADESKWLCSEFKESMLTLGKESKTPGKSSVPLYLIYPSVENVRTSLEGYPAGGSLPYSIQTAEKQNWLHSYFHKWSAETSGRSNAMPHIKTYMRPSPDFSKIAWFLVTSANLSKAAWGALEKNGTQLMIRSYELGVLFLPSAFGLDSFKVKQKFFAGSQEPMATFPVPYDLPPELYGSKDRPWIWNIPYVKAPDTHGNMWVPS
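Recombinant E. coli-expressed Tdp1 (1 nM) preincubated with compound 15 min at RT, then 5'-biotin/3'-phosphotyrosine-FITC DNA substrate (15 nM) added for 5 min. AlphaScreen beads (10 ug/ml) added, 10 min RT; tyrosine-FITC cleavage read as signal loss.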
DT40 TDP1 no CPT – qHTS for Inhibitors of human tyrosyl-DNA phosphodiesterase 1 (TDP1): qHTS in cells in absence of CPT | 15% of 420,000 active | DT40 Tdp1-/- hTDP1 cells, no CPT, ATP luminescence, 48 h | Potency, µM (top dose mostly 46.2 µM), for the others: at the top dose activity change, negative = growth inhibition, usual class: inhibitors | AID 686978, 2013; also: potency is read from the fitted curve at half-maximal effect; nearly all actives have a fitted effect of over 55% in size
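Camptothecin absent (DMSO only). Human TDP1-complemented DT40 knockout cells, 400 cells/well, 37 °C for minimum 48 hr; ATP measured via CellTiter-Glo, 30 min dark incubation, luminescence.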
IL1B secr inh – qHTS for Inhibitors of Inflammasome Signaling: IL-1-beta AlphaLISA Primary Screen. activity change, % at 57.5 µM. THP-1 LPS/ATP IL-1B secretion, AlphaLISA, 16 h; hits give low values. 4.7% of 360,000 active. AID 743279, 2014; in the data active = activity change below about -50%; inconclusive = mostly about -30% to -49%
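Secreted IL-1B measured by AlphaLISA bead assay after 16 h compound exposure of THP-1 cells; compounds (final up to 57.5 uM) added 1 h before LPS (250 ng/mL) and ATP (1.25 mM) stimulation; lower signal means less secretion.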
TDP1 cell CPT – qHTS for Inhibitors of human tyrosyl-DNA phosphodiesterase 1 (TDP1): qHTS in cells in presence of CPT; chicken DT40 Tdp1-/-;hTDP1 cells + 20 nM CPT, ATP luminescence, 48 h; Potency, µM (series often up to 46.2 µM), inactives show top-dose activity change, negative = growth inhibition, usual class: inhibitors; 12% of 420,000 active; also: potency is read from the fitted curve at half-maximal effect; nearly all actives have a fitted effect of over 55% in size
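Chicken DT40 Tdp1-/- cells complemented with human TDP1, 400 cells/well, exposed to compounds plus 20 nM camptothecin for at least 48 h at 37 C; viability read as ATP content by CellTiter-Glo luminescence.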
CtBP-E1A blk – qHTS Assay for Inhibitors of the CtBP/E1A Interaction; AlphaScreen GST-E1A/His-CtBP binding, 1536-well; hits give low values; 0.49% of 340,000 active; activity change, % (test concentration not listed); CtBP / adenovirus E1A interaction (AlphaScreen); AID 651724, 2012; in the data active = activity change below about -65%; inconclusive = mostly about -30% to -63%
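Steps: dispense buffer (Tris pH 8.0, NaCl 300 mM, TCEP 1 mM, BSA, Tween 20); add 5X protein mix (GST-E1A, His-CtBP, 125 nM each); pin 23 nL compound; 2 h at 37 °C, dark; add 5X beads (50 ug/mL); 1 h; read.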
An asterisk follows results filed as active; ? = inconclusive; . = not tested or not shown; [ ] = another dose, or the depositor's remark. This is a sample that favours compounds with a hit; in the whole collection about 18% have one here. Unless noted, calls follow the shape of the dose curve; as a rule, active = well fitted curve in the direction sought with a large enough effect; inconclusive = small, poorly fitted or top-dose-only effect, or another doubt; inactive = no such curve, though single readings can be large; an effect the other way counts as inactive or inconclusive. % is scaled to controls: 0 for no effect and ±100 for the full control effect.

SMILES	Six1-Eya2 blk	TDP1 inh	DT40 TDP1 no CPT	IL1B secr inh	TDP1 cell CPT	CtBP-E1A blk
CN1CCN(c2ccc(NC(=O)c3sc4ccccc4c3Cl)cc2)CC1	0	5%	13µM*	?	12µM*	-24
COc1ccc2ccc(=O)oc2c1CC(=O)C(C)C	1	1%	6%	-4	1%	1
CCOC(=O)C1=C(C)NC2=C(C(=O)c3ccccc32)C1c1cccnc1 (centres undefined)	-11	2%	?	-10	?	-9
Cc1cccc(NC(=O)c2cccc(C(=O)Nc3cccc(C)c3)n2)c1	7	.	-21%	37	-19%	1
CC(C)C(=O)N1CCN(c2ccc(NC(=O)c3ccc([N+](=O)[O-])o3)cc2Cl)CC1	-10	0%	2.1µM*	-105*	1.2µM*	-8
Cc1ccc(NC(=O)C2(C)CCN2C(=O)Cc2ccc(C(C)(C)C)cc2)cc1C (centres undefined)	0	.	10µM*	5	21µM*	4
CC(=O)OCCNc1cc(Sc2nc3ccccc3[nH]2)c2nonc2c1[N+](=O)[O-]	?	2%	4.1µM*	-101*	2.3µM*	-2
Cc1csc(NC(=O)c2ccncc2)n1	-6	7%	8%	0	-14%	-1
COCCN1Cc2cccc(C(=O)Nc3cccc(-c4nc5ccccc5[nH]4)c3)c2C1=O	-2	.	16µM*	-6	4.6µM*	-7
COc1ccc(OC)c(NC(=O)c2ccc(CN3CCOCC3)cc2)c1	-4	5%	-24%	-22	-3%	10
CCOC(=O)N1N=C(c2ccc(OC)cc2)CC1(O)C(F)(F)F (centres undefined)	4	1%	-23%	-12	0%	.
NC(=O)c1cc2cc(Cl)ccc2oc1=Nc1cccc(C(F)(F)F)c1	2	7%	?	-13	?	-2
CC1(C)C2CCC1(C)C(NC(=O)/C=C/c1ccccc1)C2 (centres undefined)	23	0%	18µM*	-24	?	-18
COc1ccc(C=C(C(=O)O)c2ccc(OC)cc2)cc1	3	.	7%	-1	10%	10
O=C(CSc1cccc[n+]1[O-])NC(=O)c1ccc(OC(F)F)cc1	-11	6%	-6%	25	2%	31
Cc1cc(C)nc(/N=c2/ssnc2Cl)c1	4	6%	9.2µM*	-101*	7.3µM*	2
CCN(CC)S(=O)(=O)c1ccc(OC)c(NC(=O)c2cccc(C)c2[N+](=O)[O-])c1	-13	3%	-28%	?	?	-17
COc1cc(C(=O)NCCNc2nc3cc(C)ccc3cc2C#N)cc(OC)c1OC	4	2%	16µM*	11	?	.
Nn1cnnc1N/N=C\c1ccc(-c2ccccc2[N+](=O)[O-])o1	?	7%	-30%	17	?	0
O=C(CCN1C(=O)/C(=C/c2ccccc2Cl)SC1=S)NC1CCS(=O)(=O)C1 (centres undefined)	-23	-14%	-1%	0	-19%	-3
O=C(NCCCN1CCOCC1)c1cc(-c2ccc(Br)cc2)on1	-9	5%	-28%	-62*	?	-9

Bioassay records deposited in PubChem BioAssay by National Center for Advancing Translational Sciences (NCATS).
